# Measurements as given in PubChem BioAssay.
# A number with no mark means an inactive call. For some assays here: Results with a measured potency or affinity are listed apart. Active and inactive are the calls of the source. Unless noted, how the calls were made is not given here.
# Legend:
# [1] = antimalarial activity against Dd2 strain (AID 2302;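 active means growth inhibition above 50% at the single 2 µM test dose, taken to imply half-maximal potency below 2 µM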;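 further: 0% = DMSO untreated growth and 100% = chloroquine plus artemisinin killed control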); conditions: P. falciparum Dd2 in RBCs, LDH growth readout, 72 h; at 2 µM; stronger effect = higher value
# [2] = HepG2 cytotoxicity, primary screen, cytotoxicity control for P. falciparum antimalarial project, cell-based, ATP luminescence (AID 2303;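 active means inhibition above 50%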;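 further: 0% = DMSO wells and 100% = digitonin-killed cells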); conditions: HepG2 viability, 24-48 h, at 10 µM, stronger effect = higher value
# [3] = biological target: L-lactate dehydrogenase (Plasmodium falciparum (isolate CDC / Honduras)) (UniProt Q27743); experiment: PfLDH activity inhibition – cell lysate, 3D7 strain, counter-screen for P. falciparum growth inhibition project (AID 2304);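 further: 0% = vehicle and 100% = reference inhibitor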; conditions: P. falciparum 3D7 crude extract, LDH APAD/NBT absorbance; at 2 µM; stronger effect = higher value
# Chain of L-lactate dehydrogenase (Plasmodium falciparum (isolate CDC / Honduras)) (Q27743 whole entry, looked up): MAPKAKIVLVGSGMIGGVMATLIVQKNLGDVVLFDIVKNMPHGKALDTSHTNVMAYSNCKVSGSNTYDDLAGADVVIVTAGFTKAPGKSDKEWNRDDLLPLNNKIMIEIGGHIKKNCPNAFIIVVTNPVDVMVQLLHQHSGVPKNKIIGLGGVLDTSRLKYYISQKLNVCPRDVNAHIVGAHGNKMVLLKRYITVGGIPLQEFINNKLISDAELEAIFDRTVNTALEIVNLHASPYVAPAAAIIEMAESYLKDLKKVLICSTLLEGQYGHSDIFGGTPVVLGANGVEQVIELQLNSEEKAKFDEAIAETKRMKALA
# [4] = inhibition of 3D7 malaria parasite growth – strain 3D7 (AID 2306);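 further: 0% = DMSO wells and 100% = chloroquine plus artemisinin control wells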; conditions: P. falciparum 3D7 erythrocytic growth, LDH absorbance, 72 h; at 2 µM; stronger effect = higher value
# [5] = biological target: Calcium-dependent protein kinase 1 (Plasmodium falciparum (isolate 3D7)) (UniProt P62344); experiment: PfCDPK1 kinase inhibitors, biochemical, TCAMS library (AID 1159585; cut-off not given, nearly all actives have IC50 up to about 0.98 µM;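 further: inhibitors leave more ATP so luminescence rises with inhibition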); conditions: recombinant PfCDPK1, Kinase-Glo ATP depletion luminescence
# Chain of Calcium-dependent protein kinase 1 (Plasmodium falciparum (isolate 3D7)) (P62344 whole entry, looked up): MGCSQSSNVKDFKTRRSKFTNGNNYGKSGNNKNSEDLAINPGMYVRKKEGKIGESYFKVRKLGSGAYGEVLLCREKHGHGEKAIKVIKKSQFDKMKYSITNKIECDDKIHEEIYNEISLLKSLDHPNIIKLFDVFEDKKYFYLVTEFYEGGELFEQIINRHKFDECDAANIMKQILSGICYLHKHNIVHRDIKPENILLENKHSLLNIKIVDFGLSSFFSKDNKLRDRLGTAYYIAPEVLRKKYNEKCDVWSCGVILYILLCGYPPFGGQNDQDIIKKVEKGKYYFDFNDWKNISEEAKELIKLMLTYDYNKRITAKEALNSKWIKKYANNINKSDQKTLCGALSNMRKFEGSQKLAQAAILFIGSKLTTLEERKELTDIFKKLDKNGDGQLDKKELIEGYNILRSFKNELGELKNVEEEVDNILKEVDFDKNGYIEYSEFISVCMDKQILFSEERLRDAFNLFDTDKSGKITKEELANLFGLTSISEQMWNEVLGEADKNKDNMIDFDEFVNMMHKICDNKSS
# [6] = biological target: Plasmodium falciparum protein kinase 6 (PK6, PF3D7_1337100) (UniProt Q8IDW1); experiment: PfPK6 kinase inhibitors, biochemical, TCAMS library (AID 1159586); conditions: recombinant PfPK6, Kinase-Glo ATP depletion luminescence
# Chain of Plasmodium falciparum protein kinase 6 (PK6, PF3D7_1337100) (Q8IDW1 1-305): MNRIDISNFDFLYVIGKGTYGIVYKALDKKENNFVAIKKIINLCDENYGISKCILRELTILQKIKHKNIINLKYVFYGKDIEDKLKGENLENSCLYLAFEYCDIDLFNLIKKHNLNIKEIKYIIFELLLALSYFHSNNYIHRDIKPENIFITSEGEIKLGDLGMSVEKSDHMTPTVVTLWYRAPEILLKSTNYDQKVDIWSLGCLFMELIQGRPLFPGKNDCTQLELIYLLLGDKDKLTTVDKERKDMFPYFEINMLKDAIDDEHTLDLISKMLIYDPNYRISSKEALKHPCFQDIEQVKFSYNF
# [7] = biological target: Protein kinase 7 (PK7), Plasmodium falciparum 3D7 (PF3D7_0213400) (UniProt Q7YTF7); experiment: inhibition of Plasmodium PK7 catalytic activity – biochemical, TCAMS antimalarial set, Kinase-Glo luminescence (AID 1159587); conditions: recombinant PfPK7, Kinase-Glo ATP depletion luminescence
# Chain of Protein kinase 7 (PK7), Plasmodium falciparum 3D7 (PF3D7_0213400) (Q7YTF7 1-343): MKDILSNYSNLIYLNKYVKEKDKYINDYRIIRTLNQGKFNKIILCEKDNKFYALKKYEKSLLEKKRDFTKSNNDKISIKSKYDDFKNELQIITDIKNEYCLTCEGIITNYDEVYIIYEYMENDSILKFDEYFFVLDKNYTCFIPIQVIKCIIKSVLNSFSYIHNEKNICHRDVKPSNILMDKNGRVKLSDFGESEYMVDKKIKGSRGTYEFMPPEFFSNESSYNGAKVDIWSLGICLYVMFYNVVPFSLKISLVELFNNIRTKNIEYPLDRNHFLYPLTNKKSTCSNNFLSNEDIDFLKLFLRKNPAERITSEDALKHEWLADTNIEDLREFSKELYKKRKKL
# [8] = biological target: Calcium-dependent protein kinase 4 (Plasmodium falciparum (isolate 3D7)) (UniProt Q8IBS5); experiment: PfCDPK4 kinase inhibitors, biochemical, TCAMS library (AID 1159588; cut-off not given, nearly all actives have IC50 up to about 0.91 µM); conditions: recombinant PfCDPK4, Kinase-Glo ATP depletion luminescence
# Chain of Calcium-dependent protein kinase 4 (Plasmodium falciparum (isolate 3D7)) (Q8IBS5 whole entry, looked up): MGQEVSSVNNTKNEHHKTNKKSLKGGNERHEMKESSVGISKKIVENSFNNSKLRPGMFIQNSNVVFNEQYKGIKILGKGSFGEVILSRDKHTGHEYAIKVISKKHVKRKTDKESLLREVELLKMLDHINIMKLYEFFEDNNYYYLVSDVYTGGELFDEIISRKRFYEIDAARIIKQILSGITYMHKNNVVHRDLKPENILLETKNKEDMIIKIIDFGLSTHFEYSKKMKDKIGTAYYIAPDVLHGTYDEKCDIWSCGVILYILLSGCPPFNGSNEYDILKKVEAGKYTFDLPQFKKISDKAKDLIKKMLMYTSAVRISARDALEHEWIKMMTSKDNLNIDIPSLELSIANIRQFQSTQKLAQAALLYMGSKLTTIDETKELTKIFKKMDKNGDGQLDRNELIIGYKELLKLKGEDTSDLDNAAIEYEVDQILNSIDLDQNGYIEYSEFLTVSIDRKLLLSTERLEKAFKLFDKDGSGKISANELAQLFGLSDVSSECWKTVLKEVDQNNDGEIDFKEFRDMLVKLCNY
SMILES,growth inhibition [1],inhibition [2],inhibition [3] [%],growth inhibition [4],outcome [5],outcome [6],outcome [7],outcome [8]
Cc1cccc(C)c1NC1=NC(=S)N(c2cccc(Cl)c2)C12CCC(C(C)(C)C)CC2 (stereo not given),53% (active),4%,-14,87% (active),inactive,inactive,inactive,inactive
O=C(Nc1ccc(-c2ccc(-c3nc4ccc(C(F)(F)F)cc4[nH]3)s2)cc1)c1ccoc1,54% (active),9%,3,94% (active),inactive,inactive,inactive,inactive
Fc1cccc(C=NNc2ccnc3ccccc23)c1,72% (active),3%,7,103% (active),inactive,inactive,inactive,inactive
COc1cc2nc(N3CCC(CCCC4CCNCC4)CC3)nc(NCc3ccccn3)c2cc1OC,6%,2%,3,101% (active),inactive,inactive,inactive,inactive
CS(=O)(=O)c1ccc2c(c1)CCN(CCC1CCC(NC(=O)C(=Cc3cccc(C#N)c3)c3ccc(-c4ccccc4)cc3)CC1)CC2 (stereo not given),13%,24%,-6,99% (active),inactive,inactive,inactive,inactive
CC(C)CC1c2[nH]c3ccccc3c2CCN1C(=O)CCc1ccccc1 (stereo not given),82% (active),-13%,-2,92% (active),inactive,inactive,inactive,inactive
COc1ccc(-c2ccc(NC(=O)c3cccc(Cl)c3)cc2)cc1CN1CCCN(C)CC1,50% (active),48%,8,95% (active),inactive,inactive,inactive,inactive
CS(=O)(=O)c1ccc(-n2nc(C(F)(F)F)cc2-c2ccc(/C=N/OCC(=O)O)o2)cc1,0%,-15%,-7,87% (active),inactive,inactive,inactive,inactive
Cc1c(F)cc(C(=O)NC2CC2)cc1-c1ccc2c(cnn2S(=O)(=O)c2cccs2)c1,68% (active),32%,-4,92% (active),inactive,inactive,inactive,inactive
CC(C)C(C(=O)n1cc2c(ccc3nc(N)nc(N)c32)n1)C(C)C,49%,58% (active),-6,98% (active),inactive,inactive,inactive,inactive
CCCCCCCCCCS(=O)(=O)N[C@H](COCc1cccc(Oc2ccccc2)c1)COP(=O)(O)OC,-3%,-1%,-8,87% (active),inactive,inactive,inactive,inactive
O=C(/C=C/c1ccc(Cl)cc1)NCCCCCN1CCCN(C(=O)Nc2cccc(Cl)c2)CC1,10%,19%,-3,85% (active),inactive,inactive,inactive,inactive
CCN(CC)C(C)(C)CN(Cc1ccc(-c2ccc(C(F)(F)F)cc2)cc1)C(=O)Cn1c(CCc2cccc(F)c2F)nc(=O)c2ccccc21,79% (active),53% (active),-2,91% (active),inactive,inactive,inactive,inactive
Cc1ccc(OCCCCONC(=O)c2ccccc2)cc1,1%,6%,-2,96% (active),inactive,inactive,inactive,inactive
N=c1n(CCN2CCCCC2)c2ccccc2n1CC(O)c1cccc(Br)c1 (stereo not given),33%,25%,-1,86% (active),inactive,inactive,inactive,inactive
O=C(NC1c2ccccc2Oc2ccccc21)c1ccccc1O,-3%,-3%,-1,95% (active),inactive,inactive,inactive,inactive
c1ccc(COc2ccc(Nc3ncnc4cnc(-c5ccc(CN6CCCCC6)o5)cc34)cc2)cc1,13%,-14%,-5,90% (active),inactive,inactive,inactive,inactive
COc1ccc2nccc([C@@H](O)CN3CCC(NC(=O)c4cccc(-c5cc(C)no5)c4)CC3)c2c1,89% (active),19%,1,93% (active),inactive,inactive,inactive,inactive
Fc1ccc2nc(-c3ccc(-c4ccc(CNCCN5CCNCC5)cc4)s3)[nH]c2c1,2%,24%,-1,96% (active),inactive,inactive,inactive,inactive
COc1ccc(N2CCN(CCCCNC(=O)c3ccc(NC(=O)c4ccc(Cl)cc4)cc3)CC2)c(C)c1,51% (active),42%,0,100% (active),inactive,inactive,inactive,inactive

SMILES,growth inhibition [1],inhibition [2],inhibition [3] [%],growth inhibition [4],outcome [5],outcome [6],outcome [7],outcome [8]
CN(C)CCCN1C(=O)c2[nH]nc(-c3ccc(Cl)cc3O)c2C1c1ccc(Cl)cc1 (stereo not given),15%,57% (active),4,99% (active),inactive,inactive,inactive,inactive
Cc1cc(NCCCCCCNc2cc(C)nc3c(C)cccc23)c2cccc(C)c2n1,9%,23%,-2,100% (active),inactive,inactive,inactive,inactive
Nc1cc(C(F)(F)F)ccc1Cl,-1%,8%,-1,97% (active),inactive,inactive,inactive,inactive
CC(C)CC1(C(=O)OC(C)(C)C)CC(C(=O)OC(C)(C)C)C(c2cccs2)N1C(=O)c1ccc(C(C)(C)C)cc1 (stereo not given),100% (active),21%,-2,101% (active),inactive,inactive,inactive,inactive
CC(C)(C)c1ccc(CN2CCCCC(NC(=O)c3cc(-c4ccccc4F)cs3)C2)cc1 (stereo not given),99% (active),6%,3,101% (active),inactive,inactive,inactive,inactive
CNCCNCc1ccc(-c2ccc(-c3nc4ccc(C(F)(F)F)cc4[nH]3)cc2)cc1,92% (active),28%,1,99% (active),inactive,inactive,inactive,inactive
Fc1ccc2c(NN=CC=Cc3ccccc3)ccnc2c1,98% (active),-2%,-3,101% (active),inactive,inactive,inactive,inactive
O=C(Nc1cc(Cl)cc(Cl)c1)c1cnn(-c2ccc(F)cc2)c1C1CCNCC1,-1%,13%,-2,90% (active),inactive,inactive,inactive,inactive
CN1CCC[C@H]1COc1ccc(CN2CC[C@H](NC(=O)c3ccc(Cl)c(Cl)c3)C2)cc1Br,20%,81% (active),-1,101% (active),inactive,inactive,inactive,inactive
CCN(CCCN1CCCCC1)c1cc(C)nc(Nc2ccc3c(c2)CCC3)n1,93% (active),32%,5,100% (active),inactive,inactive,inactive,inactive
O=C(N[C@@H](Cc1ccccc1)[C@H](O)CNC1CCOCC1)c1cc(C2CCCC2)cc(N2CCCCS2(=O)=O)c1,98% (active),3%,-1,100% (active),inactive,inactive,inactive,inactive
CC(NC(=O)c1ccc(O)c(-c2ccc(Cl)c(Cl)c2)c1)C(=O)NC1CCCCC1 (stereo not given),82% (active),-5%,-2,96% (active),inactive,inactive,inactive,inactive
CC1=C(C(=O)Nc2cc3cn[nH]c3cc2F)C(c2ccc(Cl)c(NS(C)(=O)=O)c2)CC(=O)N1 (stereo not given),98% (active),2%,-1,88% (active),inactive,inactive,inactive,inactive
O=C(Nc1cccc(CN2CCCN(Cc3ccccc3)CC2)c1)c1cc2ccccc2s1,28%,41%,1,87% (active),inactive,inactive,inactive,inactive
CC(=O)Nc1ccc(C(=O)Nc2cccc(-c3ccc(-c4nc5ccccc5[nH]4)cc3)c2)cn1,93% (active),12%,0,100% (active),inactive,inactive,inactive,inactive
Cc1[nH]c(C)c(-c2ccc(OCc3ccc(F)cc3)nc2)c(=O)c1Br,97% (active),41%,-4,97% (active),inactive,inactive,inactive,inactive
O=C(Nc1cccc(-c2ccc(CN3CCCC3)cc2)c1)c1ccc(F)cc1,9%,23%,4,92% (active),inactive,inactive,inactive,inactive
C(=Cc1ccccc1)C=NNc1ccnc2ccccc12,100% (active),24%,5,100% (active),inactive,inactive,inactive,inactive
CCOC(=O)c1c(C)n(-c2ccc(Cl)cc2)c2ccc(OC(=O)C=Cc3ccccc3)cc12,92% (active),3%,-2,99% (active),inactive,inactive,inactive,inactive
O=C(Nc1ccccc1)Nc1cccc(-c2cc(CNCCc3ccccc3)sc2-c2ccncc2)c1,84% (active),14%,7,100% (active),inactive,inactive,inactive,inactive
